Most compounds without a hit are left out; they make up all but 4.6% or so of the library.
ADAM17 inh: ADAM17 inhibition, QFRET primary screen; 0.83% of 370,000 active; inhibition, % at 6.95 µM; recombinant ADAM17, EDANS/DABCYL FRET peptide cleavage;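 active = inhibition above the mean of compounds lying between control limits plus 3 SD, set per campaign, cut at about 8.5% in these data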
ADAM10 inh: ADAM10 inhibition, QFRET primary screen; inhibition, % at 7 µM; O14672; 0.62% of 370,000 active; recombinant ADAM10, EDANS/DABCYL FRET peptide cleavage, 3 h;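 active = inhibition above a per-campaign cutoff equal to the mean of compounds falling between control-based bounds plus 3 SD, cut at about 20% in these data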
KLK7 zymogen act: activators of human kallikrein-7 zymogen; P49862; purified proKLK7, EDANS-DABCYL substrate fluorescence; 100% is mature enzyme control, 0% vehicle; 0.9% of 370,000 active; activation, % at 7 µM;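 active = activation above the mean of all tested compounds plus 3 SD, computed per campaign excluding outliers beyond control limits, cut at about 13% in these data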
FAS TE block: blocks the thioesterase domain of human fatty acid synthase; P49327; recombinant FAS-TE, OMFH fluorogenic substrate, fluorescence endpoint; inhibition, % at 15 µM; 0.67% of 360,000 active;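 active = compounds whose normalised, plate-corrected inhibition of enzyme fluorescence in the single-dose primary screen is 50% or more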
Target sequence (P49327 whole entry, looked up, the tested form may be a part): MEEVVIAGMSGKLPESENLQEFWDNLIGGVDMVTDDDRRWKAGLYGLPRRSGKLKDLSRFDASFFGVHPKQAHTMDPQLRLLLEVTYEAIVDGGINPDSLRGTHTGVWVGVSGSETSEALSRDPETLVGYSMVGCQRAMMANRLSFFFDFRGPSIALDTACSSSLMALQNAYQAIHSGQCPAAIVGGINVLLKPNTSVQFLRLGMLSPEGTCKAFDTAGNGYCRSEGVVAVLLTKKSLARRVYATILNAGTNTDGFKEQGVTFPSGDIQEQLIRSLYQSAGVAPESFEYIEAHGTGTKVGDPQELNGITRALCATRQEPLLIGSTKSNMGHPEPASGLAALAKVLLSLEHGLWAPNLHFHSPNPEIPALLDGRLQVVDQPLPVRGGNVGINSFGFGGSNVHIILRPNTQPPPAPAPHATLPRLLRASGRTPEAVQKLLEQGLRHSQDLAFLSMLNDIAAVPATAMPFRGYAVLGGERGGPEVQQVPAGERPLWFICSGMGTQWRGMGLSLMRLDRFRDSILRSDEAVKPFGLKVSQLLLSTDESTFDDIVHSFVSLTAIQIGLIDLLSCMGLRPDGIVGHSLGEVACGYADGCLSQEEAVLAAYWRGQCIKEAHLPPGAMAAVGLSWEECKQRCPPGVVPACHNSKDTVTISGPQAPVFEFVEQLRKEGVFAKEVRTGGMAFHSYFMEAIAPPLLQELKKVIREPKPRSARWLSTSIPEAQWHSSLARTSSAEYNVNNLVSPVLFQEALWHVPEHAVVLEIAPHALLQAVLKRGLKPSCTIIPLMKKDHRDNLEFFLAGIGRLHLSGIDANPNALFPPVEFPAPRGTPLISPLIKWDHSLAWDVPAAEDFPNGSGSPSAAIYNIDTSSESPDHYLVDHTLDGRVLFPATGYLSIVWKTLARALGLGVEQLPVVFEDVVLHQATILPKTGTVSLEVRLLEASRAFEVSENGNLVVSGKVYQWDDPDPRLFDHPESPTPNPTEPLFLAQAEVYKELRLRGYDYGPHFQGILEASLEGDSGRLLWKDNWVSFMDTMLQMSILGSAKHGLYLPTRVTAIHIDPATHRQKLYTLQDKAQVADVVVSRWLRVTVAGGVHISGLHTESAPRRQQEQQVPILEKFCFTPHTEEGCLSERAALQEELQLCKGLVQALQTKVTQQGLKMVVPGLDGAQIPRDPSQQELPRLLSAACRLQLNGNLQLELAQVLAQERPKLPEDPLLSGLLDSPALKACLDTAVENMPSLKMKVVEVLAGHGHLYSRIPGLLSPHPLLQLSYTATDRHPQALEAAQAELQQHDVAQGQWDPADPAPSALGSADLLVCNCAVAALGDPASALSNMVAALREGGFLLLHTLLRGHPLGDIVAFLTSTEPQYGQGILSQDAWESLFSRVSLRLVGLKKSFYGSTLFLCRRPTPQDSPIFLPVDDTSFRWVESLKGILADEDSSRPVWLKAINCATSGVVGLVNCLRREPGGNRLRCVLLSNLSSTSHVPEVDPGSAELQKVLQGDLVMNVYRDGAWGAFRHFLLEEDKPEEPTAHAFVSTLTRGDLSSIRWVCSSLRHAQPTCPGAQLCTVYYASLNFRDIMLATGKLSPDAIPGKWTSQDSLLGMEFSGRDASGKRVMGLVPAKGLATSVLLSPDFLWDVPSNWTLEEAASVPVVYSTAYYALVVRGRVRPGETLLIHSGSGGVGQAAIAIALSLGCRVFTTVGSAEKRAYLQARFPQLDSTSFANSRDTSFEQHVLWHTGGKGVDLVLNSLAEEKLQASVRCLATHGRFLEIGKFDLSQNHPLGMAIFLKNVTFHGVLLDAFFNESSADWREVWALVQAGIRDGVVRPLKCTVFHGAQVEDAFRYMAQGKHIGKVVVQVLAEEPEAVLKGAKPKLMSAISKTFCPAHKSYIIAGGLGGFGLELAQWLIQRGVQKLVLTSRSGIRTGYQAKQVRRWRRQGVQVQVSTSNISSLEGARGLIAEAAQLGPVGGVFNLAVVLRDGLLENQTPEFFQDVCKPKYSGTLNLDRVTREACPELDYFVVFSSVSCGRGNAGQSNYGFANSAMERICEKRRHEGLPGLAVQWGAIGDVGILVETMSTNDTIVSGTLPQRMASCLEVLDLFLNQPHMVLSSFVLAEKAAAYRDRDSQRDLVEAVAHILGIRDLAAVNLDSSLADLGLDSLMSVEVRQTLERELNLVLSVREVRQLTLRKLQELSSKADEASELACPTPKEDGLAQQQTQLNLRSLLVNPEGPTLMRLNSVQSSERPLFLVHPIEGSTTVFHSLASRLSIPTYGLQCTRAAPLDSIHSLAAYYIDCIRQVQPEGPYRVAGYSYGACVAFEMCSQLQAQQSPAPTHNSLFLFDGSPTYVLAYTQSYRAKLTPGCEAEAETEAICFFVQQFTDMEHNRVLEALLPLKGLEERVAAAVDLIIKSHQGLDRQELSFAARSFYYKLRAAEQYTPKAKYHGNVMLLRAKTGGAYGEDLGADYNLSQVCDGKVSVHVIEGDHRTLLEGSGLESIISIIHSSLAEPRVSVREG
GRIN3A LBD mod: modulators (binders) of human NR3A ligand-binding domain; 2.5% of 340,000 active; AID 1259313; Tm shift relative to glycine control, % at 25 µM; NR3A LBD differential scanning fluorimetry, Tm shift; 0% = protein alone, 100% = glycine-bound protein;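 active = melting temperature shift of at least 10% of the positive control shift, at one fixed dose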
ADAM10 confirm: human ADAM10 inhibition, confirmation; ADAM10 QFRET peptide cleavage, EDANS fluorescence; 1% of 2,100 active; shares compounds with ADAM10 inh; inhibition, % at 6.95 µM;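 active = inhibition above about 20% chosen separately for each screening run, limit read from the data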
ADAM17 counter: inhibits human ADAM17 in ADAM10 exosite counter-screen | shares compounds with ADAM10 inh | ADAM17 QFRET peptide cleavage, EDANS fluorescence | inhibition, % at 6.95 µM | 0.5% of 2,100 active | AID 743214;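 active = mean triplicate inhibition above the solvent-only control wells' mean plus 3 SD, cut at about 12% in these data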
ADAM10 ctr: counter-screen for ADAM17 exosite inhibitors: inhibitors of human ADAM10; inhibition, % at 6.95 µM; 47% of 2,900 active; recombinant ADAM10, EDANS/DABCYL FRET peptide cleavage, 3 h; AID 743256; shares compounds with ADAM17 inh;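 active = mean inhibition over the triplicate runs exceeds the activity threshold set in the earlier primary screen, cut at about 20% in these data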
ADAM17 confirm: human ADAM17 inhibition, confirmation; shares compounds with ADAM17 inh; recombinant ADAM17, EDANS/DABCYL QFRET peptide cleavage; 65% of 2,900 active; inhibition, % at 6.95 µM;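 active = mean inhibition across replicates above the hit cutoff set in the primary screen, cut at about 8.5% in these data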
Numbers stand for hits; – = inactive; · = no result given; ! = not active in a repeat.

SMILES | ADAM17 inh | ADAM10 inh | KLK7 zymogen act | FAS TE block | GRIN3A LBD mod | ADAM10 confirm | ADAM17 counter | ADAM10 ctr | ADAM17 confirm
O=C(NCC1CC1)c1cc2c(c(-c3cccc(-c4ccccc4F)c3)n1)[C@@H](CCO)N(C(=O)CC1CC1)C2 | 10 | 35 | – | – | · | – | – | – | 9.6
CNC(=O)[C@@H](NC(=O)[C@H](CC(C)C)[C@H](O)C(=O)NO)C(C)(C)C | 99 | 95 | – | · | · | 100 | 102 | 106 | 102
Cc1onc(-c2c(Cl)cccc2Cl)c1C(=O)N[C@@H]1C(=O)N2[C@@H]1SC(C)(C)[C@@H]2C(=O)O | 9.6! | 20.5! | – | – | – | – | – | – | –
Cc1ccc2c(CN3CCN(Cc4ccccc4)CC3)cc(=O)oc2c1 | – | – | – | – | – | · | · | · | ·
O=C1C=C(/C=C/C2C=CC=CC2)C[C@@H](c2ccc(Cl)cc2)C1 (stereo not given in full) | 12.8 | 26.6 | – | – | – | – | – | – | –
COc1ccc(-c2ccc(-c3noc(C)n3)c(OC)n2)cc1 | – | – | – | – | – | · | · | · | ·
COc1ccc(Cl)cc1NC(=O)c1ccccc1C | – | – | – | – | – | · | · | · | ·
CC(=O)c1ccc(NC(=O)c2sc3nc(C)c(C)c(C)c3c2N)cc1 | – | – | – | – | – | · | · | · | ·
Cc1ccc(CN2CCC[C@]3(N[C@H](c4ccc(C(F)(F)F)cc4)[C@@H]4C(=O)N(Cc5ccccc5)C(=O)[C@@H]43)C2=O)cc1 | 9.7 | 20 | – | – | · | – | – | 38 | 22
Cc1csc(NC(=O)c2cc3c(s2)CCCC3)n1 | – | – | – | – | – | · | · | · | ·
O=C(NC1CCCCN(Cc2cccc(F)c2)C1=O)c1cccc(F)c1 (stereo not given) | – | – | – | · | · | · | · | · | ·
COc1cc(O)c([C@@H](CC(=O)N2CC(C)CC(C)C2)c2ccc3c(c2)OCO3)c(OC)c1 (stereo not given in full) | – | – | · | · | · | · | · | · | ·
COC(=O)[C@H]1C[C@]2(C(/C=C(\C)CCC=C(C)C)S(=O)(=O)c3ccccc3)c3ccccc3N[C@H]2N1 (stereo not given in full) | – | – | · | · | · | · | · | · | ·
COc1cccc(Nc2ncccc2C(=O)Nc2ccccc2)c1 | 19 | 29 | – | – | – | – | – | – | –
Fc1cccc(Cl)c1CSc1nnc(CNc2ccccc2)o1 | 14 | 24 | – | – | – | – | – | – | –
O=C(NCC1CC1)c1cc2c(c(-c3cccc(-c4ccccc4F)c3)n1)[C@H](CCO)N(C(=O)CC1CC1)C2 | – | – | – | – | · | · | · | · | ·
COc1ccc(C(=O)C2CCN(c3ncnc4sccc34)CC2)cc1 | – | – | · | · | · | · | · | · | ·
COC(=O)[C@]12C[C@H](CC(=O)N3CCOCC3)C(=O)N(Cc3cccc4ccccc34)C1=C[C@H](C(C)C)O[C@@H]2C1CC1 | – | – | – | · | · | · | · | · | ·
O=C(NNC(=O)c1ccc(NC(=O)c2ccccc2)cc1)c1ccccc1 | – | – | – | – | – | · | · | · | ·
COc1ccc(N2CCC(CNC(=S)Nc3cccc(OC)c3)C2)cc1 (stereo not given) | 8.8 | 20.2 | – | · | · | – | – | – | 11.2
Cc1ccc([C@H]2N[C@]3(CCCN(Cc4ccc(C(F)(F)F)cc4)C3=O)[C@H]3C(=O)N(Cc4ccccc4)C(=O)[C@@H]23)cc1 | 12 | 28 | – | – | · | – | – | 34 | 20
CCCC1CCC2(CC1)CCC2OC(=O)Nc1ccc(C)cc1 (stereo not given) | – | – | · | · | · | · | · | · | ·

From PubChem
